# Bioassay records as filed in PubChem BioAssay.
# D2 ag-1 = activates the human D2 dopamine receptor; P14416; DiscoveRx PathHunter D2 beta-arrestin, luminescence, 90 min; 100% = 57 uM dopamine signal; activation, % (concentration not given with the values); hit rate 0.084% among 360,000; in the data active means activation above about 40%; inconclusive means between about 15% and that limit
# Target sequence (P14416 whole entry, looked up): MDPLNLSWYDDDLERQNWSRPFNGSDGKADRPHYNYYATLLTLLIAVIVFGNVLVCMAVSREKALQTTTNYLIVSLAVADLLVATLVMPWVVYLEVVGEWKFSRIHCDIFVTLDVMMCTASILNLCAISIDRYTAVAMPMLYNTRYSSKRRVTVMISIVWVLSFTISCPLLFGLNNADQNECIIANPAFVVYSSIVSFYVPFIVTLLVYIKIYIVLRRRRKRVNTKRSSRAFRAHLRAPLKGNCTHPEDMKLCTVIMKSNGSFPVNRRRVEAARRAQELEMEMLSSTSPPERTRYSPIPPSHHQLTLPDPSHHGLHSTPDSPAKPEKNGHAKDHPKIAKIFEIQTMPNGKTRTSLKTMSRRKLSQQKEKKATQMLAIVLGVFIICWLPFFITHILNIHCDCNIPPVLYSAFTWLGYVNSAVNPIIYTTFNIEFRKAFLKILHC
#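 DiscoveRx PathHunter D2 beta-arrestin cells (2,100/well) attached overnight, then compound-stimulated 90 min at 37 C in HBSS/10 mM HEPES/0.1% Tween-20 buffer; beta-galactosidase complementation read by luminescence after 1 h at ambient temperature. Dopamine 57 uM final (EC100) as control.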
# D2 ag-2 = agonists of human D2 dopamine receptor; activation, % at 2 µM; hit rate 0.53% among 340,000; HEK293 T-REx D2 cells, calcium flux agonist mode; AID 485358;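 active means activation over 3 SD above normal in the single-dose calcium agonist read, cut at about 30% in these data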; further: 0% is about no effect
#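 Calcium-flux readout, 1 cycle/sec over 180 s following compound pin transfer, in inducible HEK293 Trex D2 cells (force-coupled); dopamine controls included. Positive calcium responses during this window marked compounds as potential agonists.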
# D2 antagonist = D2 dopamine receptor (human) antagonism; P14416; HEK293 TREx D2 cells, calcium flux, dopamine EC80; inhibition, % at 10 µM; hit rate 2% among 340,000; in the data active means inhibition above about 30%; inactive means below that, where a call was filed; further: 0% is about no effect
#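 Tetracycline-induced HEK293 TREx cells expressing D2 receptor forced-coupled to calcium signalling, loaded with no-wash calcium dye. Compounds added and calcium flux read 180 s, then dopamine added at EC80 and read a further 180 s.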
# D2 PAM-1 = positive allosteric modulators of human D2 dopamine receptor | P14416 | hit rate 0.34% among 340,000 | potentiation, % at 10 µM | HEK293 T-REx D2, calcium flux, EC20 dopamine potentiation;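 active means potentiation over 3 SD above the plate norm, cut at about 30% in these data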; further: 0% is about no effect
#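 Primary screen. Calcium kinetics in induced HEK293 T-REx D2 cells: compound pre-addition 180 s, EC20 dopamine, 180 s more.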
# D2 PAM-2 = potentiates the human D2 dopamine receptor allosterically | hit rate 0.23% among 360,000 | DiscoveRx D2 beta-arrestin cells, luminescence, 90 min; 100% = 57 uM dopamine signal | potentiation, % (test concentration not listed) | AID 624464; in the data active means potentiation above about 50%; inconclusive means mostly about 30% to 49%
#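 D2 cells co-treated with compound plus 50 nM dopamine (EC20) for 90 min at 37 deg C to detect potentiation. Beta-arrestin recruitment was read as enzyme-fragment luminescence after 1 h at ambient temperature. Full response was set by 57 uM dopamine.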
# Active calls of the source: *; ? = inconclusive; / = no result shown; ! = not active in a repeat. In the library only some 2.4% were active in any assay of this set; here they are far more common.
SMILES,D2 ag-1,D2 ag-2,D2 antagonist,D2 PAM-1,D2 PAM-2
COC(=O)c1ccccc1NC(=O)N1CCN(C/C=C/c2ccccc2)CC1,2,0,35*,-7,-11
Cc1cc(CN2CCN(c3ccccc3F)CC2)cs1,/,/,/,-28,/
Cc1cc(C)cc(NC(=O)Cn2c(=O)n(C(C)C)c(=O)c3oc4ccccc4c32)c1,/,1,/,2,/
COc1ccc(OCC(O)CN2C(=O)NC(C)(C)C2=O)cc1 (centres undefined),-1,0,31*,-8,-3
O=[N+]([O-])c1ccc(Cl)c(S(=O)(=O)Nc2cccc(-c3ccc(N4CCOCC4)nn3)c2)c1,3,1,34*,-5,17
CCOC(=O)c1ccccc1NC(=O)N1CCC(CN2CCCCC2)CC1,/,1,/,-6,/
O=c1[nH]c(=O)n2ncnc2[nH]1,-3,/,/,/,-13
O=[N+]([O-])c1ccc(S(=O)(=O)N2CCC3(CC2)OCCN3S(=O)(=O)c2cccs2)cc1,14,0,10,0,72*
COc1ccc(CCNC(=O)CCc2c(C)nc3c(c(C)nn3-c3ccccc3)c2C)c(OC)c1,/,1,/,3,/
COC(=O)C(N)Cc1ccc(Cl)cc1 (centres undefined),-6,-1,-8,13,-2
Cc1cnc(CN2CCCC(C(=O)c3ccc4c5c(cccc35)CC4)C2)[nH]1 (centres undefined),-4,-1,7,-32,-16
Cc1ccccc1C(=O)O/N=C/c1c(N2CCOCC2)n(C)c2ccccc12,?,1,-6,-6,180*
Cc1ccc(SC[C@H](c2ccccc2)N2CCN(C)CCC2=O)cc1,-3,-1,38*,1,-20
Nc1ccc(-c2c3ccc(=O)cc-3oc3cc(O)ccc23)cc1C(=O)O,-10,92*,-33,-5,-14
Cc1ccc(NC(=S)Nc2ccc3[nH]c(=O)[nH]c3c2)cc1,-3,1,-4,0,-3
N#C/C(=C\c1cc(Br)c(O)c(Br)c1)c1nc2ccccc2c(=O)[nH]1,/,/,/,-2,/
COc1ccc(Cc2nc(-c3ccncc3)no2)cc1,-1,-1,-20,5,51*
CCN(C(=O)COc1ccccc1)c1nnc(-c2cccnc2)s1,1,-1,41*,-7,-27
CN(C)c1nc2n(c(=O)n1)C(C#N)CS2 (centres undefined),-1,0,33*,6,2
N#Cc1nc(COc2ccccc2Cl)oc1NCc1ccc(F)cc1,-1,0,3,-5,-8
O=C(CN1C(=O)C(c2ccc(F)cc2)=NC12CCCCCC2)Nc1ccc(F)c(Cl)c1,/,0,/,9,/
Cc1nc(CC(=O)Nc2ccc(C(N)=O)cc2)cs1,/,/,/,0,/
Cn1nnnc1SCC(=O)N1CCc2ccccc21,-1,0,3,-1,-7
CCc1cccc2c(-c3ccccc3)nc(SCC(=O)Nc3ccccc3)nc12,/,1,/,9,/
O=C(O)c1ccccc1C(=O)NC1Cc2ccccc2C1,1,35*,6,-11,4
SMILES,D2 ag-1,D2 ag-2,D2 antagonist,D2 PAM-1,D2 PAM-2
Cc1ccc(-n2nc3c(N4CCC(C(=O)NCc5ccc(C)o5)CC4)nnc(C)c3c2C)cc1,3,0,7,31*,-9
COc1ccc(-c2onc(C)c2C)cc1S(=O)(=O)Nc1cccc(C#N)c1,/,/,/,-14,/
C=CCSc1nnc2c(n1)OC(c1cccnc1)N(C(C)=O)c1ccccc1-2 (centres undefined),-3,0,-8,2,-14
Cc1ccc(CNC(=O)C2CCN(c3ncnc4c3nc3n4CCCCC3)CC2)cc1,/,0,/,4,/
CCN1C(C(=O)c2ccccc2)=C(OC(=O)COc2ccc(C)cc2)c2ccccc2S1(=O)=O,/,0,/,14,/
O=C1C(Cl)=C(NCCN2CCOCC2)C(=O)c2ccccc21,5,1,36*,-7,11
CCOc1ccccc1N1CCN(Cc2ccc(OC)c(OC)c2OC)CC1,-1,-3,23,1,-20
COc1ccc(C/C(N)=N/OC(=O)c2cccc([N+](=O)[O-])c2)cc1,10,-1,-11,9,51*
Cc1cccc(N=C(N2CCOCC2)P(=O)(N2CCOCC2)N2CCOCC2)c1,-2,0,11,65*,-11
CCOc1ccc(NC(=O)NCCN2CCN(c3cccc(C)c3C)CC2)cc1,-5,17,5,-34,-23
O=C(Nc1nc2ccccc2s1)c1cccc(S(=O)(=O)N2CCc3ccccc32)c1,-2,/,/,/,-1
Cc1cc(OCC(=O)Nc2ccc(Br)cc2)cc2c1C(=O)CC(C)(C)O2,-3,1,41*,-3,-4
CC(=O)N1CCc2cc(Br)cc(S(=O)(=O)CCC(=O)N3CCN(c4ccccc4Cl)CC3)c21,/,/,/,-19,/
Cc1cc2c(cc1S(=O)(=O)Nc1ccc(C(C)C)cc1)OCCN2C,/,0,/,5,/
S=c1[nH]nc(C2CCCCC2)n1/N=C/c1ccc(Br)cc1,13,2,36*,5,-4
CN(C)CCC=C1c2ccccc2C=Cc2ccccc21,5,0,49*,-17,-28
CCC(C)(C)NC(=O)CN(C(=O)CCC(=O)Nc1nccs1)c1ccc2c(c1)OCCO2,-2,-2,1,31*,-6
CCCc1nc2nc(C)c(NS(=O)(=O)c3ccc(CC(C)C)cc3)c(=O)n2[nH]1,6,-2,3,32*!,2
CCn1cc(C(=O)NCc2ccccc2Cl)c(=O)c2cc(S(=O)(=O)N3CCc4ccccc4C3)ccc21,/,0,/,13,/
Cc1ccc(S(=O)(=O)N2CCOCC2)cc1NC(=O)CSc1ncccn1,-2,2,9,-13,3
C/C(=N\NC(=O)c1c(Cl)c(C)nn1C)c1cccc(NC(=O)c2cccc(F)c2)c1,-4,0,49*,-16,-22
COc1ccc(CCNC(=O)CCCn2c(=O)c3ccccc3n(CC(=O)Nc3cccc(C)c3)c2=O)cc1OC,/,0,/,1,/
Cc1nn(-c2ccccc2)c2nc(C3CC3)cc(C(=O)Nc3ccccc3F)c12,/,0,/,-4,/
Cn1c(CN2CCCC2)nc2cc(NC(=O)COc3ccccc3)ccc21,0,0,47*,-23,-40
COC(=O)c1cc2oc3ccccc3c2n1Cc1c(F)cccc1Cl,/,1,/,-6,/
Clc1ccc(OCCN2CCCCC2)c(Cl)c1,-2,0,72*,-21,-27
COc1ccc(/C=N/NS(=O)(=O)c2ccccc2)cc1OS(=O)(=O)c1ccc(C)cc1,-6,0,32*,3,-22
